Results from PubChem BioAssay AID652067 (The Scripps Research Institute Molecular Screening Center, 2013).
Out of some 370,000 compounds screened, about 5,400 (1.5%) were called active.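 The calls were made as follows: active = activation above the mean of all tested compounds plus 3 SD (cut at about 5.5% in these data); inactive = the rest.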 Shown is part of a subset that was picked to be rich in actives.

The compounds below were run on DAF-12 nuclear receptor (Haemonchus contortus) (assay: H. contortus DAF-12 nuclear receptor activators, primary screen, cell-based, luminescence, HEK293, lit1-tk-luc reporter (AID 652067;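 also: 100% = response to 3 µM Δ7-dafachronic acid high control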)). Settings: HEK293 hcDAF-12 lit1-tk-luc reporter, at 6.8 µM, stronger effect = higher value, 0% DMSO, 100% Δ7-dafachronic acid.

Question: Which activation does the source give for CCCOC(=O)Cc1c(O)c2ccccc2[nH]c1=O here?
Answer: The activation was 0.81% (inactive).

Question: For COC(=O)C1=C(C)N(Cc2cccc(C(F)(F)F)c2)C(=NCc2ccccc2)NC1c1ccccc1C(F)(F)F (centres undefined), which activation is on record?
Answer: Its activation is -0.61% (inactive).

Question: With Nc1ccccc1/C=N\N=C/c1ccccc1N as the compound, how does the activation read?
Answer: Its activation is 8.99% (active).

Question: Which activation does the source give for CCOc1cccc(C(=O)Nc2cnn(Cc3ccccc3)c2)c1 here?
Answer: The activation was -0.69% (inactive).

Question: For COc1ccccc1C(=O)NC1CCCCN(C(C)C)C1=O (centres undefined), which activation is on record?
Answer: The activation was 0.55% (inactive).

Question: How did the activation turn out when COC(=O)Cc1nnn2c1[C@H](C)[C@@H](OC)c1cc(Br)ccc1-2 was run?
Answer: The activation was -1.33% (inactive).

Question: For COc1ccc(-n2c(SCC(=O)Nc3ccccc3-c3ccccc3)nnc2-c2cccnc2)cc1, which activation is on record?
Answer: Its activation is -2.71% (inactive).

Question: How did the activation turn out when COc1ccccc1NC(=O)c1ccc(C)s1 was run?
Answer: Its activation is 9.1% (active).

Question: How did the activation turn out when Nc1nonc1-n1nnc(C(=O)N/N=C/c2ccc(Cl)cc2)c1-c1ccc2c(c1)OCO2 was run?
Answer: Its activation is 0.66% (inactive).

Question: How did the activation turn out when COc1cccc(CNC(=O)CNS(=O)(=O)c2ccc3nc(C)sc3c2)c1OC was run?
Answer: The activation was -1.15% (inactive).

Question: CC(C)(C)OC(=O)N/N=C/c1ccc(C(=O)O)cc1 was tested. Which activation did it give?
Answer: The activation was 7.41% (active).

Question: Which activation does the source give for C[C@H](CO)N1C[C@H](C)[C@@H](CN(C)C(=O)Nc2ccccc2F)OCc2cn(nn2)CCCC1=O here?
Answer: The activation was -0.15% (inactive).

Question: Which activation does the source give for N#Cc1c(NC(=O)C2CCCO2)sc2c1CCCCC2 (centres undefined) here?
Answer: The activation was 6.65% (active).

Question: With CCOC(=O)[C@]12CCCC=C1N(Cc1ccc(OC)cc1)C(=O)[C@@H]2CC(=O)NCc1cccs1 as the compound, how does the activation read?
Answer: The activation was -0.39% (inactive).

Question: Which activation does the source give for O=C(NCCOc1ccccc1)c1ccccc1F here?
Answer: Its activation is 6.22% (active).

Question: With CCOC(=O)c1ccccc1NC(=O)COC(=O)CCC(=O)N1CCOCC1 as the compound, how does the activation read?
Answer: The activation was -0.53% (inactive).

Question: How did the activation turn out when CC(C)Oc1c(Br)cc(Br)cc1/C=N/NC(N)=S was run?
Answer: The activation was -4.22% (inactive).

Question: How did the activation turn out when Cc1cccc(-n2nc3c(c2NC(=O)c2cc4ccccc4o2)CS(=O)(=O)C3)c1 was run?
Answer: Its activation is 1.51% (inactive).

Question: With CCc1ccc(CNC(=O)CCc2nc(-c3cccs3)no2)cc1 as the compound, how does the activation read?
Answer: Its activation is 0.59% (inactive).

Question: How did the activation turn out when COc1cccc(CSc2nnc(-c3cccnc3)n2Cc2ccccc2)c1 was run?
Answer: Its activation is -1.85% (inactive).

Question: With Cc1noc(C)c1/C=N/Nc1ccc2ccccc2n1 as the compound, how does the activation read?
Answer: Its activation is 7.4% (active).

Question: O=S1(=O)c2c(cccc2N2CCCC2)O[C@H](COCc2ccccc2)CN1C1CC1 was tested. Which activation did it give?
Answer: Its activation is -1.28% (inactive).

Question: For CC(C)c1cccc(-c2csc(C(O)c3ccccc3)n2)c1 (centres undefined), which activation is on record?
Answer: Its activation is 1% (inactive).

Question: COc1cccc(/C=C(/CC(=O)Nc2ccc(N3CCOCC3)cc2)c2nc3ccccc3s2)c1 was tested. Which activation did it give?
Answer: Its activation is 6.15% (active).

Question: With CCOC(=O)Cn1c2c(n(-c3ccc(F)cc3)c1=O)C=C(c1ccccc1)[C@@H](C)C(C(=O)N(C)C1CCCCC1)=C2 as the compound, how does the activation read?
Answer: Its activation is -0.1% (inactive).

Question: Which activation does the source give for Cc1ccsc1C(=O)NC1CCCCC1C (centres undefined) here?
Answer: Its activation is -1.43% (inactive).

Question: How did the activation turn out when C=CS(=O)(=O)N(Cc1nnn(Cc2ccccc2)c1Br)[C@H](C(=O)OC)C(C)C was run?
Answer: Its activation is -3.12% (inactive).

Question: COc1cc(/C=N/Nc2nc3ccccc3s2)ccc1O was tested. Which activation did it give?
Answer: The activation was 11.4% (active).

Question: For CC(Sc1nnc(CNC(=O)c2ccccc2F)n1C)C(=O)Nc1nccs1 (centres undefined), which activation is on record?
Answer: Its activation is -0.26% (inactive).

Question: With Cc1csc(NC(=O)CN2CCCCCC2)n1 as the compound, how does the activation read?
Answer: The activation was 0.84% (inactive).

Question: Which activation does the source give for COC(=O)C[C@@H]1CC[C@@H]2[C@@H](COc3ccc(NC(=O)Nc4ccc(F)c(F)c4)cc3C(=O)N2C)O1 here?
Answer: The activation was -4.16% (inactive).

Question: Which activation does the source give for Cc1ccc(-c2nnc(SCC(=O)Nc3ccc(Oc4ccccc4)cc3)n2Cc2ccco2)cc1 here?
Answer: The activation was -2.76% (inactive).

Question: Which activation does the source give for COc1ccc(CN2C/C(=C/c3ccccc3)N3C(=O)C[C@@H](c4ccccc4)N=C23)c(OC)c1 here?
Answer: The activation was -1.56% (inactive).

Question: How did the activation turn out when CCOC(=O)c1cnn(Cc2ccccc2Cl)c1N was run?
Answer: Its activation is 1.1% (inactive).

Question: Which activation does the source give for COC(=O)C(C(=O)OC)c1ccccc1NS(=O)(=O)c1cccc2ccccc12 here?
Answer: The activation was -1.63% (inactive).

Question: How did the activation turn out when Cc1ccc(-n2nc(N)c3c(=O)oc(N(C)C)nc32)cc1 was run?
Answer: Its activation is 0.85% (inactive).

Question: Cc1cc(C)n2ncc(C(=O)Nc3ccc4c(c3)OCCO4)c2n1 was tested. Which activation did it give?
Answer: The activation was -0.67% (inactive).

Question: For CCc1c(C)nc2c(OC)cccc2c1Cl, which activation is on record?
Answer: The activation was -0.4% (inactive).

Question: With COc1cccc(C(NC(C)=O)c2nc(-c3cnc4ccccc4c3)cs2)c1 (centres undefined) as the compound, how does the activation read?
Answer: Its activation is -2.08% (inactive).

Question: Which activation does the source give for O=S1(=O)c2c(cccc2N2CCCCC2)O[C@H](COCc2ccccc2)CN1C1CC1 here?
Answer: Its activation is -2.09% (inactive).

Question: For COc1ccc(C#CCNCc2ccc(OC)cc2OC)cc1, which activation is on record?
Answer: Its activation is -3.08% (inactive).

Question: COc1nc(N=C(N)N)nc2c(C)cccc12 was tested. Which activation did it give?
Answer: The activation was 6.14% (active).

Question: How did the activation turn out when COc1cc(C(O)c2nc3ccccc3n2C)cc(OC)c1OC (centres undefined) was run?
Answer: The activation was -1.25% (inactive).

Question: How did the activation turn out when Cc1ccc(NNC(=O)C2CCC2)cc1C was run?
Answer: The activation was 2.28% (inactive).

Question: Cc1ccsc1C(=O)N/N=C/c1ccc([N+](=O)[O-])cc1 was tested. Which activation did it give?
Answer: The activation was 6.15% (active).

Question: How did the activation turn out when CCn1c(Cc2ccc(OC)cc2)nnc1SCC(=O)Nc1ccc(N2CCOCC2)cc1 was run?
Answer: Its activation is 0.15% (inactive).

Question: With O=C(CSc1nc2ccccc2nc1N1CCCCC1)N1CCN(S(=O)(=O)c2cccc([N+](=O)[O-])c2)CC1 as the compound, how does the activation read?
Answer: The activation was -0.06% (inactive).

Question: How did the activation turn out when O=C1CC[C@@H](COc2ccc3[nH]cc(-c4ccccc4)c3c2-c2ccccc2)N1 was run?
Answer: Its activation is -1.8% (inactive).

Question: CC1CC(C)CN(C/C=C/c2ccccc2[N+](=O)[O-])C1 (centres undefined) was tested. Which activation did it give?
Answer: Its activation is 6% (active).

Question: For O=S(=O)(Nc1ccc2nc(-c3ccco3)[nH]c2c1)c1ccccc1, which activation is on record?
Answer: The activation was 1.02% (inactive).

Question: With CSc1ccc(Oc2cccc3c2S(=O)(=O)N([C@H](C)c2ccccc2)C[C@@H](COCc2ccccc2)O3)cc1C as the compound, how does the activation read?
Answer: Its activation is 0.01% (inactive).

Question: How did the activation turn out when COc1cc(/C=C/C(=O)n2cnc3ccccc32)cc(OC)c1OC was run?
Answer: The activation was 0.33% (inactive).

Question: CN(C)S(=O)(=O)c1cccc(C(=O)N/N=C\c2ccco2)c1 was tested. Which activation did it give?
Answer: Its activation is 0.08% (inactive).

Question: With Cc1ccc(OCc2nnc(SC3CCc4ccccc4C3=O)n2C)cc1 (centres undefined) as the compound, how does the activation read?
Answer: Its activation is 1.15% (inactive).

Question: For Fc1ccc2cnc(-c3ccccc3)cc2c1, which activation is on record?
Answer: Its activation is 6.9% (active).

Question: With O=C(c1ccccc1)c1ccc(-c2ccccc2C(=O)NC2CCCCN(Cc3ccc(Cl)cc3)C2=O)cc1 (centres undefined) as the compound, how does the activation read?
Answer: The activation was -0.91% (inactive).

Question: How did the activation turn out when COc1ccc2c(c1)N(C)/C(=C1/SC(=S)N(NC(C)=O)C1=O)S2 was run?
Answer: The activation was -1.24% (inactive).

Question: Which activation does the source give for COc1cccc(CN(C)C(=O)CC23CC4CC(CC(C4)C2)C3)c1OC here?
Answer: Its activation is -1.43% (inactive).

Question: Which activation does the source give for O=C(O)CSCc1nc2ccccc2s1 here?
Answer: The activation was 5.6% (active).
